An excerpt weighted towards active compounds, which were near 3.4% of everything screened.
Shn3 inh set2 = reduction of Shn3 3'UTR firefly luciferase signal, primary screen, Schnurri-3 inhibitor project, cell-based, Clone20 osteoblasts, set 2; Clone20 osteoblast Shn3 3'UTR firefly luciferase, 24 h; inhibition, % at 12.5 µM; 0.52% of 360,000 active; AID 588674, 2011;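 active means mean inhibition of at least 75% with every replicate also reaching 75%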;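 further: 0% = median of neutral control wells and 100% = pilot-screen positive control compound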
HIF-2a block = HIF-2a reporter inhibitors, primary screen, luminescence, 786-0 RCC cells | 786-0 RCC cells HIF-2a reporter, luciferase luminescence, overnight | inhibition, % at 18.8 µM | 0.72% of 360,000 active;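 active means inhibition of the luminescence signal of 40% or more relative to plate controls, in a single-dose primary screen at 18.75 µM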
TWEAK-Fn14 inh = inhibitors of TWEAK-Fn14 signaling, primary screen, luciferase reporter cells, uHTS. TWEAK-stimulated Fn14 reporter cells, luciferase luminescence, 8 h. 2% of 360,000 active. inhibition, % at 10 µM; in the data active means inhibition above about 50%
TROY NFkB inh = inhibitors of TROY-driven NF-kB signaling, primary screen, Q293 LMP1-TROYcd cells, NF-kB luciferase, uHTS. 0.98% of 360,000 active. inhibition, % at 10 µM. Q293 LMP1-TROYcd NF-kB luciferase reporter, 4 h;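 active means compounds whose plate-normalised and pattern-corrected inhibition of the luciferase reporter signal at the single screening dose is 50% or more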
EBV LMP1 NFkB = EBV LMP1-driven NF-kappaB luciferase reporter inhibitors, primary screen, cell-based, luminescence, single point. AID 504558, 2011. LMP1-induced NF-kappaB luciferase reporter cells. 0.69% of 350,000 active. inhibition, % at 12.5 µM; in the data active means inhibition above about 41%;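 further: 0% = neutral control wells and 100% = reference inhibitor control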
MITF TRPM1 inh = inhibitors of MITF-dependent TRPM1 promoter reporter, primary screen, cell-based, SK-MEL-5, single point, luciferase; SK-MEL-5 TRPM1 promoter luciferase, 24 h; inhibition, % at 12.5 µM; 0.83% of 330,000 active; AID 488899, 2010;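 active means mean inhibition across replicates of 60% or more, whatever share of single replicates reaches that level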
Active calls of the source: *.

Results for CC(C)(C)OC(=O)N1CCC(C(=O)Nc2ccc(C(=O)NCc3ccccc3)cc2)CC1 ?
Shn3 inh set2: 30; HIF-2a block: 4; TWEAK-Fn14 inh: 7; TROY NFkB inh: 20; EBV LMP1 NFkB: 0; MITF TRPM1 inh: 6

How did CN1C(=O)[C@H](Cc2ccc([N+](=O)[O-])cc2)NC1=S do in these assays?
Shn3 inh set2: 8; HIF-2a block: 10; TWEAK-Fn14 inh: 51*; TROY NFkB inh: 28; EBV LMP1 NFkB: 17; MITF TRPM1 inh: -13

What do the screens show for `Cc1ccc(S(=O)(=O)n2nc(OC(=O)c3ccccc3C)cc2N)cc1`?
Shn3 inh set2: 4; HIF-2a block: 5; TWEAK-Fn14 inh: 57*; TROY NFkB inh: 30; EBV LMP1 NFkB: 5; MITF TRPM1 inh: -6

What do the screens show for `CCOC(=O)C1CCCN(c2ncnc3c2cnn3-c2ccc(OC)cc2)C1` (stereo unspecified)?
Shn3 inh set2: -13; HIF-2a block: -60; TWEAK-Fn14 inh: 17; TROY NFkB inh: -9; EBV LMP1 NFkB: 7; MITF TRPM1 inh: -3

Results for O=C(O)c1ccc(N=Nc2c(O)[nH]c3ccccc23)cc1 ?
Shn3 inh set2: 6; HIF-2a block: -28; TWEAK-Fn14 inh: 90*; TROY NFkB inh: 28; EBV LMP1 NFkB: 0; MITF TRPM1 inh: -3

Results for CC(=O)Nc1ccc(S(=O)(=O)NCCc2ccc3c(c2)OCCO3)cc1 ?
Shn3 inh set2: 5; HIF-2a block: 12; TWEAK-Fn14 inh: 8; TROY NFkB inh: 6; EBV LMP1 NFkB: 1

Results for O=C(NCc1ccccc1)C(c1ccc(F)cc1)N1CCN(c2ccccc2F)CC1 (stereo unspecified) ?
HIF-2a block: 4

Results for O=C(Nc1cc(S(=O)(=O)N2CCCC2)ccc1OCC(F)(F)F)c1ccncc1 ?
Shn3 inh set2: 8; HIF-2a block: 5; TWEAK-Fn14 inh: 7; TROY NFkB inh: -6; EBV LMP1 NFkB: 1

Results for CCOC(=O)c1c(C)[nH]c(C2=NNC(=Nc3ccccc3OC)SC2)c1C ?
Shn3 inh set2: -25; HIF-2a block: -213; TWEAK-Fn14 inh: 51*; TROY NFkB inh: 42; EBV LMP1 NFkB: -27; MITF TRPM1 inh: -48

What do the screens show for `CCC(=O)Nc1cccc(-c2ccc(N3CCC(C)CC3)nn2)c1`?
Shn3 inh set2: 3; HIF-2a block: 9; TWEAK-Fn14 inh: 60*; TROY NFkB inh: 22; EBV LMP1 NFkB: 19; MITF TRPM1 inh: -9

How did Cc1ccc(O)c(-c2[nH]ncc2C(=O)c2ccc(Br)cc2)c1 do in these assays?
Shn3 inh set2: -8; HIF-2a block: 18; TWEAK-Fn14 inh: 16; TROY NFkB inh: 65*; EBV LMP1 NFkB: 1; MITF TRPM1 inh: -7

What do the screens show for `CC(C)C(Cl)=NOC(=O)Nc1ccc(F)cc1`?
Shn3 inh set2: 99*; HIF-2a block: 18; TWEAK-Fn14 inh: 51*; TROY NFkB inh: -8; EBV LMP1 NFkB: 5; MITF TRPM1 inh: 8

What do the screens show for `CCCc1ccc(C(C)NC(=S)NC2CCCCC2)cc1` (stereo unspecified)?
Shn3 inh set2: 49; HIF-2a block: 10; TWEAK-Fn14 inh: 34; TROY NFkB inh: 42; EBV LMP1 NFkB: 15; MITF TRPM1 inh: 14

How did O=C1Nc2ccccc2SC1c1ccccc1 (stereo unspecified) do in these assays?
Shn3 inh set2: -13; HIF-2a block: 8; TWEAK-Fn14 inh: 18; TROY NFkB inh: -1; EBV LMP1 NFkB: 9; MITF TRPM1 inh: 4

Results for COc1ccc(C(=O)NC(=C(Cl)Cl)S(=O)(=O)c2ccc(C)cc2)cc1 ?
Shn3 inh set2: -5; HIF-2a block: -10; TWEAK-Fn14 inh: 45; TROY NFkB inh: -6; EBV LMP1 NFkB: -27; MITF TRPM1 inh: 0

What do the screens show for `COc1cccc(CN(C)C(=O)c2cc(COc3ccc4ncccc4c3)on2)c1`?
Shn3 inh set2: 81; HIF-2a block: -10; TWEAK-Fn14 inh: 59*; TROY NFkB inh: 41; EBV LMP1 NFkB: -1; MITF TRPM1 inh: 21

How did Cc1ccc(-c2cc[n+](Cc3ccccc3)cc2)cc1 do in these assays?
Shn3 inh set2: 66; HIF-2a block: 20; TWEAK-Fn14 inh: 8; TROY NFkB inh: 13; EBV LMP1 NFkB: -2; MITF TRPM1 inh: 16

What do the screens show for `O=C(Nc1nc2ccc(Cl)cc2s1)c1ccco1`?
Shn3 inh set2: -36; HIF-2a block: -87; TWEAK-Fn14 inh: 58*; TROY NFkB inh: 7; EBV LMP1 NFkB: 3; MITF TRPM1 inh: -12

What do the screens show for `COc1ccccc1CNC(=O)COC(=O)c1ccc(C)c(S(=O)(=O)N2CCCCC2)c1`?
Shn3 inh set2: -3; HIF-2a block: 11; TWEAK-Fn14 inh: -5; TROY NFkB inh: 3; EBV LMP1 NFkB: 8; MITF TRPM1 inh: 3

What do the screens show for `COc1ccc(CNC[C@H]2O[C@@H](n3ccc(=O)[nH]c3=O)[C@H](O)[C@@H]2O)cc1OC`?
Shn3 inh set2: -9; HIF-2a block: 6; TWEAK-Fn14 inh: -2; TROY NFkB inh: -12; EBV LMP1 NFkB: -9; MITF TRPM1 inh: -12

How did Cc1cc(C(=O)CSc2ccc(F)cc2)cc(C)c1OC(=S)N(C)C do in these assays?
Shn3 inh set2: 32; HIF-2a block: -1; TWEAK-Fn14 inh: 100*; EBV LMP1 NFkB: 24; MITF TRPM1 inh: 17

How did CCn1cc([N+](=O)[O-])c(C(=O)N2N=C(c3ccc4ccccc4c3)CC2c2ccccc2O)n1 (stereo unspecified) do in these assays?
Shn3 inh set2: -13; HIF-2a block: -28; TWEAK-Fn14 inh: 39; TROY NFkB inh: 50; EBV LMP1 NFkB: -4; MITF TRPM1 inh: 21

How did O=C(CN1C(=O)c2ccccc2S1(=O)=O)N1CCN(c2ccccc2F)CC1 do in these assays?
Shn3 inh set2: -8; HIF-2a block: -7; TWEAK-Fn14 inh: 9; TROY NFkB inh: -28; EBV LMP1 NFkB: -3; MITF TRPM1 inh: -1

Results for COc1ccccc1C(=O)/C=C/c1ccc(N2CCCCC2)c([N+](=O)[O-])c1 ?
Shn3 inh set2: -15; HIF-2a block: 44*; TWEAK-Fn14 inh: 55*; TROY NFkB inh: -34; EBV LMP1 NFkB: -11; MITF TRPM1 inh: 5

How did CCCNC(=O)c1cc(C2CCCCN2C(=O)c2ccc3c(c2)CCO3)on1 (stereo unspecified) do in these assays?
Shn3 inh set2: -8; HIF-2a block: 15; TWEAK-Fn14 inh: -16; TROY NFkB inh: -4

How did CNC(=O)N(O)C1N(/N=C/c2ccccc2OC)C(=S)SC1(C)C (stereo unspecified) do in these assays?
Shn3 inh set2: -3; HIF-2a block: 12; TWEAK-Fn14 inh: 7; TROY NFkB inh: 7; EBV LMP1 NFkB: 0; MITF TRPM1 inh: -10
